Vc quorum ag – induces V. cholerae light production without autoinducers | V. cholerae BH1578 lux reporter, luminescence, 6 h | activation, % at 18.7 µM | 350,000 compounds, 0.16% hits | AID 588436; in the data active = activation mostly above about 9.7%, no sharp cut-off
RecA intein inh – blocks M. tuberculosis RecA intein splicing; P9WHJ3; inhibition, % (concentration not given with the values); cell-free RecA intein splicing, fluorescence; AID 2221; 290,000 compounds, 0.75% hits; in the data active = inhibition above about 30%
Target sequence (P9WHJ3 whole entry, looked up): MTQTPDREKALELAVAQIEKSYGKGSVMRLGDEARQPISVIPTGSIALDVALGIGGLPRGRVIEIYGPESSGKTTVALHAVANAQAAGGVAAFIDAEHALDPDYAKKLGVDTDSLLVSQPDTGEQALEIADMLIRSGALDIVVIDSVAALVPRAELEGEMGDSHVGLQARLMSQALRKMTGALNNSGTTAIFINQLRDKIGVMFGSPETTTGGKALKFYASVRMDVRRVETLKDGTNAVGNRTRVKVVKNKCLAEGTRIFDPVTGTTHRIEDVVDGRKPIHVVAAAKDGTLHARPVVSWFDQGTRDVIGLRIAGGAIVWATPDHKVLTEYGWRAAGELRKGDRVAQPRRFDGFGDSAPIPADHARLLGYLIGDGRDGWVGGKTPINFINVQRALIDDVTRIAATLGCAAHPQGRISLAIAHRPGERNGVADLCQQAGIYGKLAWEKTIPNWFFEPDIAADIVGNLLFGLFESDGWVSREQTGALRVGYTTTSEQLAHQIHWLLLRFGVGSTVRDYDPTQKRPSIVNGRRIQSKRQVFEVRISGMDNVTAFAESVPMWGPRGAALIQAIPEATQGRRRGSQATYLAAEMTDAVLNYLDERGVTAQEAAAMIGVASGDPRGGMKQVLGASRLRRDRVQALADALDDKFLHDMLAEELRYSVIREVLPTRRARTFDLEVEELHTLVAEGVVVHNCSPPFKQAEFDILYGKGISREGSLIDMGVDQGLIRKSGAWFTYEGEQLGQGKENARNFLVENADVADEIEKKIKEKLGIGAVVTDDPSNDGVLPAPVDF
Mtb FBA inh – inhibitors of M. tuberculosis fructose-bisphosphate aldolase; purified M. tuberculosis FBA, fluorescence read-out; inhibition, % at 1 µM; P9WQA3; 360,000 compounds, 2.3% hits
Rv3671c inh – inhibits the M. tuberculosis serine protease Rv3671c; P9WHR9; inhibition, % at 5.96 µM; 320,000 compounds, 0.048% hits; in the data active = inhibition above about 38%;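 also: extracellular domain of Rv3671c used as enzyme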
UGM FP inh – inhibitors of M. tuberculosis UDP-galactopyranose mutase; P9WIQ1; purified UGM, fluorescence polarization probe displacement; inhibition, % at 10 µM; 320,000 compounds, 0.06% hits; AID 504406; in the data active = inhibition above about 10%, passing the limit was not always enough
GDH-TPI counter-1 – counter-screen for M. tuberculosis FBA inhibitors: GDH-TPI coupled enzymes | inhibition, % at 4.8 µM | GDH-TPI coupled enzyme counterscreen, NADH absorbance | 360,000 compounds, 1.2% hits; in the data active = inhibition above about 30%
Mtb FBA inh conf – confirmation of M. tuberculosis fructose-bisphosphate aldolase inhibitors; inhibition, % at 1 µM; shares compounds with Mtb FBA inh; purified M. tuberculosis FBA, fluorescence read-out; AID 651616; 5,600 compounds, 78% hits
GDH-TPI counter-2 – GDH-TPI inhibition counter-screen for FBA inhibitors. shares compounds with Mtb FBA inh. GDH-TPI coupled enzyme counterscreen, fluorescence. inhibition, % at 1 µM. 5,600 compounds, 81% hits. AID 652141; in the data active = inhibition above about 10%
Hits are given with their value; . = inactive; / = no result given; + = active, no number. A selection: hits, their analogues and other compounds. The true share with any hit is near 4.1%. Rule as the data show it, unless noted: active = inhibition above about 27%; inactive = the rest.

SMILES	Vc quorum ag	RecA intein inh	Mtb FBA inh	Rv3671c inh	UGM FP inh	GDH-TPI counter-1	Mtb FBA inh conf	GDH-TPI counter-2
COCCNC(=O)c1ccc(-c2ccc(OC)cc2C)c2ccoc12	.	/	95	/	/	.	55	44
COc1ccccc1NS(=O)(=O)c1ccc(C(=O)NCCCn2ccnc2)cc1	.	/	.	.	.	.	/	/
CCOC(=O)c1sc(S(C)(=O)=O)c2c1CCc1conc1-2	.	.	.	.	.	.	/	/
CN(C)c1ccc(NC(=O)Cc2ccccc2)c2ccccc12	.	.	29	.	.	.	39	34
Cc1cccc2cc(C#N)c(NCCNC(=S)NCCCN3CCOCC3)nc12	.	.	31	.	.	.	146	108
CCCCN(C)C(=O)c1sc(=O)n(Cc2c(C)noc2C)c1C	.	/	.	/	/	.	/	/
COc1ccc(Cl)cc1N(CC(=O)NCCSc1ccccn1)S(=O)(=O)c1ccccc1	.	.	.	.	.	.	/	/
Cc1cccc(C)c1NC(=O)CNC(=O)CCNC(=O)c1ccco1	.	/	.	.	.	.	/	/
COc1ccc(/C=C/C(=O)NCC(=O)N/N=C/c2cccs2)cc1	.	.	.	.	.	.	/	/
O=C(c1cccc(S(=O)(=O)N2CCN(c3ccccc3)CC2)c1)N1CCN(c2ccccc2O)CC1	.	.	.	.	/	.	/	/
Cc1ccc(C(=O)N2CCCC(C(F)(F)F)C2)cc1S(=O)(=O)N1CCCCC1 (stereo unspecified)	.	.	.	.	.	.	/	/
Cn1c(/C(C#N)=C(\O)c2cc(Cl)sc2Cl)nc2ccccc21	.	.	.	.	.	.	/	/
COC(=O)c1ccc2nc(NC(=O)C(C)(C)C)sc2c1	.	.	.	.	.	.	/	/
Cc1cc(N2CCC(N(C)C3CCCC3)CC2)nc2cc(O)ccc12	.	.	28	.	.	.	91	73
Nc1cccc2nc3ccccc3cc12	.	.	75	.	/	.	.	.
CNC(=O)c1cn2c3c(ccc(Cl)c3c1=O)OC(C)C2 (stereo unspecified)	.	/	37.0	/	/	.	.	.
CCOC(=O)c1cc2c3ccccc3n(CC)c2nc1N	.	.	37	.	.	.	+	+
CCOc1ccccc1NC(=O)CSc1nc2nc(-c3cccs3)cc(C(F)(F)F)c2c(=O)[nH]1	.	.	58	.	.	.	73	50
O=C(CN1CCCC1)Nc1ccc(-c2nc3cc(NC(=O)CN4CCCC4)ccc3o2)cc1	.	.	107	.	.	.	30	24
COc1ccc(Cl)cc1C(=O)NNC(=O)CCNC(=O)c1ccccc1	.	/	.	/	/	.	/	/
C=CCN1C(=O)c2ccc(C(=O)N3CCN(S(=O)(=O)c4ccc(C(C)C)cc4)CC3)cc2C1=O	.	.	.	.	.	.	/	/
Cc1c(CC(=O)O)c(=O)oc2c(C)c3occ(-c4ccc(F)cc4)c3cc12	.	.	.	/	.	.	/	/
COCc1c(Br)c(C)[nH]c(=O)c1C#N	.	.	32.1	.	.	.	70.9	49.6
O=C(NNC(=O)c1ccc2ccccc2c1O)NC1CCCCC1	.	.	.	/	.	.	/	/
Cc1ccc(-c2nc3c(=O)n(-c4ccccc4)c4c(c(=O)n(C)c(=O)n4C)c3o2)cc1	.	.	.	.	.	.	/	/
SMILES	Vc quorum ag	RecA intein inh	Mtb FBA inh	Rv3671c inh	UGM FP inh	GDH-TPI counter-1	Mtb FBA inh conf	GDH-TPI counter-2
COc1ccc(-c2coc3cc(O)c(OC)cc3c2=O)cc1	.	/	44	.	.	34	84	54
COc1ccc2cc(CCNC(=O)c3ccc(S(=O)(=O)N4CCCC4)cc3)c(=O)[nH]c2c1	.	.	.	.	.	.	/	/
Cc1nc2ccc(N)cc2c(=O)n1Cc1ccc(Cl)cc1	.	.	41	.	.	.	40	33
CCOC(=O)c1cc2c(=O)n3cccc(C)c3nc2n(Cc2ccco2)c1=NC(=O)c1ccc(C)cc1	.	/	.	/	/	.	/	/
COc1ccc(-c2nc3ccc(C)cn3c2Cc2cccc(Cl)c2)cc1OC	/	/	33	/	/	/	107	76
CN(C(=O)Nc1ccc(Cl)c(Cl)c1)c1ccccc1C(=O)O	.	.	68	.	.	.	142	134

Screens as filed in PubChem BioAssay.
